Bioassay records (PubChem)
PKA-R2B act – activators of PKA-R2B holoenzyme, primary screen, biochemical, fluorescence polarization, Cy5-IP20, human; PKA-R2B holoenzyme dissociation; R2B truncated from residue 108, S112A mutant; 0% DMSO only, 100% 113 µM cGMP; 0.079% of 340,000 active; AID 504700, 2011; activation, % at 11.4 µM; cAMP-dependent protein kinase catalytic subunit beta (Homo sapiens) + cAMP-dependent …;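 active means activation above a cutoff set at the mean over all compounds plus 3 SD, cut at about 18% in these data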;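 further: higher means more holoenzyme dissociation and a rise in polarization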
Target sequence (P31323 whole entry, looked up, other chains not shown, the tested form may be a part): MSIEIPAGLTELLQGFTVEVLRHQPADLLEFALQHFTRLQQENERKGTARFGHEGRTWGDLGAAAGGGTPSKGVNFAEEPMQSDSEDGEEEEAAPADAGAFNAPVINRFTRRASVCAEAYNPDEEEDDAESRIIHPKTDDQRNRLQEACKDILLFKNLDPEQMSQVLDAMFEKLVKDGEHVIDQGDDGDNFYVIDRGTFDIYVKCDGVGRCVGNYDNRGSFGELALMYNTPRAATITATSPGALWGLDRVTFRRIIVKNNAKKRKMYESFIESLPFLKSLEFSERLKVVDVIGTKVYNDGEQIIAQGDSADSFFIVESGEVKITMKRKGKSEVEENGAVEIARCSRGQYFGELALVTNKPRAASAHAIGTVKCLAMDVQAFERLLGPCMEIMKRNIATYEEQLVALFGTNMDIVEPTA
Neddylation inh – inhibitors of cullin neddylation, primary screen, biochemical, TR-FRET, uHTS, NAE and Ubc12; 0.58% of 360,000 active; NEDD8-conjugating enzyme Ubc12 (Homo sapiens) + NEDD8-activating enzyme E1 regulatory …; calls only at 25 µM; AID 651699, 2012; in the data active means inhibition above about 36%
PolyA inh – polyadenylation inhibitors in yeast reporter cells, primary screen, luminescence, S. cerevisiae; 0.02% of 300,000 active; S. cerevisiae SKY197-pL101 polyadenylation reporter, beta-gal luminescence; efflux-impaired pdr1/pdr3 knockout yeast; score 100 = 6 SD above DMSO; AID 1875, 2009; activity score, % at 12 µM;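 active means lowest replicate activity score at least 50, where 100 means six control SD above control mean; inconclusive means lowest score under 50 but half or more replicates reach 50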;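 further: yeast exposed to compound for 9 h at 30 °C; higher score means more reporter readthrough which indicates perturbed polyadenylation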
PKA-R1A activ – activators of PKA-R1A holoenzyme, primary screen, biochemical, fluorescence polarization, Cy5-IP20, bovine R1A, mouse PKAc; PKA-R1A dissociation; scaled: DMSO 0%, 113 µM cGMP 100%; activation, % at 11.4 µM; 0.083% of 340,000 active;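 active means percent activation above the mean of all tested compounds plus 3 SD, cut at about 19% in these data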;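 further: higher means more PKAc released from R1A so a rise in polarization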
R2B FP artifact – fluorescence polarization artefacts, biochemical, artefact control for PKA-R2B activator project; activation, % at 11.4 µM; 6% of 270 active; AID 504796, 2011; shares compounds with PKA-R2B act; FP artifact counterscreen; in the data active means activation above about 20%;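 further: Cy5 labelled IP20 peptide probe with compound but no PKA protein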
PKA-R2B confirm – activators of PKA-R2B holoenzyme, confirmation, biochemical, fluorescence polarization, human; shares compounds with PKA-R2B act; PKA-R2B complex, activation; activation, % at 11.4 µM; 9% of 270 active; in the data active means activation above about 19%
Target sequence (P31323 whole entry, looked up): as the sequence (P31323 whole entry, looked up, other chains not shown, the tested form may be a part) above
R1A FP artifact – FP signal interference without PKA proteins, confirmation, artefact control for PKA-R1A activator project, biochemical, fluorescence polarization, triplicate; shares compounds with PKA-R1A activ; Cy5-IP20 peptide alone, fluorescence polarization artifact counterscreen; activation, % at 11.4 µM; 7% of 280 active; AID 504799, 2011;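 active means mean activation over triplicate runs exceeds the adjusted cutoff derived for the parent primary screen, cut at about 19% in these data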;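 further: no PKA protein present so any polarization rise reflects compound interference; 0% = tracer peptide mix alone and 100% = mix with added PKA catalytic subunit; higher means stronger polarization artifact and likely false positive in parent screen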
PKA-R1A confirm – activators of PKA-R1A holoenzyme, confirmation, biochemical, fluorescence polarization, Cy5-IP20, triplicate | shares compounds with PKA-R1A activ | PKA-R1A holoenzyme dissociation | activation, % at 11.4 µM | 9% of 280 active | AID 504800, 2011;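 active means mean activation over replicate wells exceeds the adjusted hit threshold taken from the earlier primary screen, cut at about 20% in these data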;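 further: 0% = holoenzyme mix with DMSO only and 100% = cGMP-activated control wells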
* hit, by the source's call; i = inactive; ? = inconclusive; · = no result shown; + = active, no number. A selection: hits, their analogues and other compounds. The true share with any hit is near 0.72%.

SMILES | PKA-R2B act | Neddylation inh | PolyA inh | PKA-R1A activ | R2B FP artifact | PKA-R2B confirm | others
O=C(NCC1CCCO1)C1CCCN1C(=O)Nc1ccc(Cl)cc1 (stereo not given) | -5.0 | i | 26.2 | -3.1 | · | ·
O=C(CSc1nc2nc3c(cc2c(=O)n1-c1ccccc1)CCCC3)Nc1cccc2ccccc12 | 19.2* | i | 15.8 | 0.2 | 1.6 | 3.3
COc1ccc(N=Cc2c(O)[nH]c3ccccc23)cc1 | -0.7 | i | -23.9 | 4.4 | · | ·
COc1ccc2oc(C(=O)OCC(=O)NC(=O)c3ccccc3)c(C)c2c1 | -2.3 | i | 12.0 | -5.1 | · | ·
Cc1cc(Br)ccc1NC(=O)CNC(=O)c1cnn(C)c1 | 0.1 | i | · | -7.4 | · | ·
Cc1[nH]nc(SCC(=O)Nc2cccc(O)c2)c1[N+](=O)[O-] | 19.1* | i | 31.5 | -8.9 | 2.1 | 4.6
CC1=C(C(=O)OCC(C)C)C(c2cc3c(cc2Br)OCO3)NC(=O)N1C (stereo not given) | 3.5 | i | 6.2 | -20.4 | · | ·
O=C1CCC/C1=C/Nc1cccc(F)c1 | 19.0* | i | 0.4 | -0.7 | 5.2 | 4.7
C=C1CSc2nc(=O)c3c4c(sc3n21)CCC4 | 19.8* | i | 6.1 | -4.6 | -2.7 | -3.0
COc1cc(C2NC(=O)CCC2[N+](=O)[O-])c(OC)cc1Br (stereo not given) | 5.8 | i | 31.8 | -1.8 | · | ·
CC(C)(C)c1csc(NC(=O)Cc2ccc(S(=O)(=O)N3CCOCC3)s2)n1 | -13.6 | i | ? | -2.5 | · | ·
O=C(N/N=C\c1ccc(Cl)s1)c1cccs1 | -8.8 | i | -6.8 | 20.4* | · | · | R1A FP artifact=-3.1;PKA-R1A confirm=2.5
CCCc1cc(NC(=O)CCl)n(-c2ccccc2)n1 | 19.7* | i | 7.2 | -0.2 | -0.2 | -3.4
CC#CC(=O)NCC1(N(C)Cc2ccccc2)Cc2ccccc2C1 | 18.5* | i | -7.1 | 4.9 | 5.6 | 1.6
CCc1nnc(NC(=O)CSc2nnc(C)n2-c2ccc(C)cc2)s1 | 18.8* | i | 18.7 | -0.6 | 4.2 | 1.4
Cc1ccc(S(=O)(=O)NC(=O)NC(C)Cc2ccccc2)cc1 (stereo not given) | 2.4 | i | 11.3 | 22.1* | · | · | R1A FP artifact=0.5;PKA-R1A confirm=-1.4
CC1=C/C(=C(\c2cc(C)c(O)c(Br)c2)c2ccccc2S(=O)(=O)O)C=C(Br)C1=O | 40.2* | i | -10.0 | 34.3* | 58.7* | 55.4* | R1A FP artifact=58.7*;PKA-R1A confirm=55.1*
COc1cccc(-c2oc3c(c2C(=O)OCCN2CCCCC2)C(O)CCC3)c1 (stereo not given) | · | i | · | · | · | ·
Cc1ccc(S(=O)(=O)N2CCN(C(=O)c3ccnn3C)CC2)cc1C | -3.9 | i | -4.2 | 10.9 | · | ·
O=C(/C=C/c1cccc(F)c1)OCC(=O)c1ccc[nH]1 | -2.8 | i | · | 4.3 | · | ·
Oc1ccccc1/C=N/Nc1ccccc1 | -1.1 | i | -5.3 | 8.6 | · | ·
Nc1ncnc2c1nc(Sc1ccc(Cl)cc1)n2[C@@H]1O[C@@H]2COP(=O)(O)O[C@H]2[C@H]1O | 106.4* | i | 17.3 | 106.8* | 3.8 | 101.0* | R1A FP artifact=3.8;PKA-R1A confirm=106.5*
CCCc1cc(=O)n2[nH]c(NCc3c(F)cccc3Cl)nc2n1 | 31.9* | i | 12.4 | 32.7* | 27.3* | 20.0* | R1A FP artifact=27.3*;PKA-R1A confirm=28.1*
COC(=O)c1cc(OC)c(OC)cc1NCC(=O)Nc1ccc(OC)c(OC)c1 | -7.8 | i | 2.3 | -2.7 | · | ·
CCN(c1ccccc1)S(=O)(=O)c1ccc(C(=O)NC2CCN(Cc3ccccc3)CC2)cc1 | -4.4 | i | · | 4.3 | · | ·
SMILES | PKA-R2B act | Neddylation inh | PolyA inh | PKA-R1A activ | R2B FP artifact | PKA-R2B confirm | others
Cc1ccc2nc(C)cc(N/N=C/c3ccccc3O)c2c1 | -3.3 | i | -19.8 | -6.6 | · | ·
CC1(C(=O)NCc2ccc(Cl)c(Cl)c2)Oc2cccnc2NC1=O (stereo not given) | 4.2 | i | 9.7 | 2.4 | · | ·
O=C(O)C1(C(=O)O)CCC1 | + | i | · | i | i | i
COc1ccc(NC(=S)NNc2ccc(S(=O)(=O)Nc3ccccc3C(=O)O)cc2[N+](=O)[O-])cc1 | 83.2* | i | -6.6 | 63.6* | 50.4* | 45.7* | R1A FP artifact=50.4*;PKA-R1A confirm=51.6*
C=CCNC(=O)c1onc(CSc2ccncc2)c1C(=O)NCC=C | 22.4* | i | 2.6 | -9.4 | 2.9 | 0.0
O=S(=O)(Nc1ccc(O)c2ccccc12)c1ccc(Br)cc1 | · | · | 2.3 | · | · | ·
Cc1cc(Cn2nc(-c3ccccc3)cc2C(=O)NCc2cccc(Br)c2)on1 | -22.7 | i | 0.6 | -15.6 | · | ·
Cn1cnnc1-c1cccc(NC(=O)c2cc(F)c(F)cc2Cl)c1 | -11.4 | i | -0.5 | 6.2 | · | ·
O=S(=O)(c1ccc(S(=O)(=O)N2CCN(C3CCCCC3)CC2)cc1)N1CCCCCC1 | -9.7 | i | · | -2.2 | · | ·
N=c1c(C(=O)NCc2ccco2)cc2c(=O)n3ccccc3nc2n1Cc1ccccc1 | -6.9 | · | -0.7 | -3.9 | · | ·
Cc1cc(=O)n2[nH]c(NCc3ccccc3F)nc2n1 | 35.9* | i | 15.0 | 30.4* | 33.9* | 31.5* | R1A FP artifact=33.9*;PKA-R1A confirm=34.6*
CCCC(=O)Nc1ncnc2c1ncn2[C@@H]1O[C@@H]2COP(=O)(O)O[C@H]2[C@H]1OC(=O)CCC | 32.9* | i | 9.0 | 40.7* | -1.1 | 33.8* | R1A FP artifact=-1.1;PKA-R1A confirm=37.2*
CN(CCOc1ccccc1)CC(=O)Nc1ccc(Cl)cc1[N+](=O)[O-] | 20.7* | i | 11.8 | -2.2 | -1.9 | -2.9
O=C(NCc1nc2ccccc2[nH]1)C1=C[C@H](c2ccc(Br)cc2)C[C@H](OCc2ccc(CO)cc2)O1 | 26.5* | i | 31.2 | 35.3* | 27.4* | 21.7* | R1A FP artifact=27.4*;PKA-R1A confirm=26.8*
Cc1ccc(-c2ccc3nnc(SCC(=O)NCC4CCCO4)n3n2)cc1 (stereo not given) | -3.0 | i | 1.1 | -3.6 | · | ·
